Laboratory results taken from PubChem BioAssay AID1159580 (chemical genetic matrix, 2015).
Several values for one entry are separate records, joined by “and”; a condition that tells them apart may be missing. Equal entries are not always repeated. Screen size: about 5,500 compounds; about 2,000 (36%) were called active. Inconclusive results (about 18%) are left out. Rule as the data show it: active = normalized growth mostly below about 0.91 (no sharp cut-off); inconclusive = no clear call, values can overlap the other calls; inactive = mostly above about 0.92. Some of the results follow.

Assay: chemical genetic growth profiling, strain panel (AID 1159580);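 also: tested at 20 µM; growth read once vehicle control cultures reached saturation at 30 °C; 1 = growth at the plate median or of vehicle wells; lower values mean less growth of the strain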
Conditions: growth OD

Measured: normalized growth

CC(C)NCC(O)COc1cccc2[nH]ccc12 (stereo not given)
inactive: S. cerevisiae deletion strains, locus YJR075W, strain HOC1, stronger effect = lower value 1.01 | S. cerevisiae deletion strains, locus YKL009W, strain mrt4, stronger effect = lower value 0.966 | S. cerevisiae deletion strains, locus YKL068W, stronger effect = lower value 0.984 | S. cerevisiae deletion strains, locus YKL085W, strain MDH1 (second series), stronger effect = lower value 0.968 | S. cerevisiae deletion strains, locus YKL085W, strain MDH1, stronger effect = lower value 0.968 | S. cerevisiae deletion strains, locus YKL160W, strain elf1, stronger effect = lower value 1 | S. cerevisiae deletion strains, locus YKL190W, strain CNB1, stronger effect = lower value 0.993 | S. cerevisiae deletion strains, locus YKR001C, strain vps1, stronger effect = lower value 0.988 | S. cerevisiae deletion strains, locus YKR026C, strain gcn3, stronger effect = lower value 0.966 | S. cerevisiae deletion strains, locus YKR091W, strain srl3, stronger effect = lower value 0.992 | S. cerevisiae deletion strains, locus YLL026W, stronger effect = lower value 0.983 | S. cerevisiae deletion strains, locus YLL041C, strain sdh2, stronger effect = lower value 0.983 | S. cerevisiae deletion strains, locus YLR027C, strain aat2, stronger effect = lower value 0.985 | S. cerevisiae deletion strains, locus YLR039C, strain RIC1, stronger effect = lower value 0.962 | S. cerevisiae deletion strains, locus YLR058C, strain SHM2, stronger effect = lower value 0.996 | S. cerevisiae deletion strains, locus YLR102C, strain apc9, stronger effect = lower value 0.988 | S. cerevisiae deletion strains, locus YLR113W, strain HOG1, stronger effect = lower value 0.987 | S. cerevisiae deletion strains, locus YLR221C, strain rsa3, stronger effect = lower value 0.994 | S. cerevisiae deletion strains, locus YLR258W, strain gsy2, stronger effect = lower value 0.981 | S. cerevisiae deletion strains, locus YLR262C, strain YPT6 (second series), stronger effect = lower value 0.994 | S. cerevisiae deletion strains, locus YLR262C, strain YPT6, stronger effect = lower value 0.966 | S. cerevisiae deletion strains, locus YLR268W, strain sec22, stronger effect = lower value 0.953 | S. cerevisiae deletion strains, locus YLR320W, strain mms22, stronger effect = lower value 0.977 | S. cerevisiae deletion strains, locus YLR330W, strain CHS5, stronger effect = lower value 0.978 | S. cerevisiae deletion strains, locus YLR342W, strain FKS1 (second series), stronger effect = lower value 0.994 | S. cerevisiae deletion strains, locus YLR342W, strain FKS1, stronger effect = lower value 0.996 | S. cerevisiae deletion strains, locus YLR357W, strain rsc2, stronger effect = lower value 0.952 | S. cerevisiae deletion strains, locus YLR370C, strain arc18, stronger effect = lower value 0.974 | S. cerevisiae deletion strains, locus YLR371W, strain rom2, stronger effect = lower value 0.97 | S. cerevisiae deletion strains, locus YLR384C, strain iki3, stronger effect = lower value 0.992 | S. cerevisiae deletion strains, locus YLR418C, strain cdc73, stronger effect = lower value 1 | S. cerevisiae deletion strains, locus YML016C, strain PPZ1, stronger effect = lower value 0.995 | S. cerevisiae deletion strains, locus YML032C, strain rad52, stronger effect = lower value 0.984 | S. cerevisiae deletion strains, locus YML120C, strain ndi1, stronger effect = lower value 0.976 | S. cerevisiae deletion strains, locus YML124C, strain tub3, stronger effect = lower value 0.989 | S. cerevisiae deletion strains, locus YMR058W, strain fet3, stronger effect = lower value 0.977 | S. cerevisiae deletion strains, locus YMR078C, strain ctf18, stronger effect = lower value 0.981 | S. cerevisiae deletion strains, locus YMR125W, strain sto1, stronger effect = lower value 0.953 | S. cerevisiae deletion strains, locus YMR129W, stronger effect = lower value 0.974 | S. cerevisiae deletion strains, locus YMR205C, strain PFK2, stronger effect = lower value 0.968 | S. cerevisiae deletion strains, locus YMR223W, strain ubp8, stronger effect = lower value 1.03 | S. cerevisiae deletion strains, locus YMR231W, strain pep5, stronger effect = lower value 0.984 | S. cerevisiae deletion strains, locus YMR263W, strain SAP30, stronger effect = lower value 0.985 and 1 and 0.998 | S. cerevisiae deletion strains, locus YMR307W, strain GAS1, stronger effect = lower value 1 and 0.998 | S. cerevisiae deletion strains, locus YNL067W, strain RPL9B, stronger effect = lower value 0.992 | S. cerevisiae deletion strains, locus YNL071W, strain lat1, stronger effect = lower value 0.982 | S. cerevisiae deletion strains, locus YNL128W, strain TEP1, stronger effect = lower value 0.986 | S. cerevisiae deletion strains, locus YNL153C, strain GIM3, stronger effect = lower value 1.01 | S. cerevisiae deletion strains, locus YNL175C, strain NOP13, stronger effect = lower value 0.995 and 1.02 | S. cerevisiae deletion strains, locus YNL183C, strain NPR1, stronger effect = lower value 0.955 | S. cerevisiae deletion strains, locus YNL197C, strain WHI3, stronger effect = lower value 0.986 and 1.02 | S. cerevisiae deletion strains, locus YNL209W, strain ssb2, stronger effect = lower value 0.99 | S. cerevisiae deletion strains, locus YNL224C, strain SQS1, stronger effect = lower value 0.992 and 0.996 | S. cerevisiae deletion strains, locus YNL233W, strain BNI4, stronger effect = lower value 0.995 | S. cerevisiae deletion strains, locus YNL248C, strain rpa49, stronger effect = lower value 1 | S. cerevisiae deletion strains, locus YNL250W, strain rad50, stronger effect = lower value 0.986 | S. cerevisiae deletion strains, locus YNL271C, strain bni1, stronger effect = lower value 0.993 | S. cerevisiae deletion strains, locus YNL298W, strain CLA4, stronger effect = lower value 0.977 | S. cerevisiae deletion strains, locus YNL307C, strain MCK1, stronger effect = lower value 0.982 | S. cerevisiae deletion strains, locus YNL322C, strain KRE1 (second series), stronger effect = lower value 0.994 | S. cerevisiae deletion strains, locus YNL322C, strain KRE1, stronger effect = lower value 0.995 and 0.991 and 1.02 | S. cerevisiae deletion strains, locus YNR049C, strain mso1, stronger effect = lower value 0.975 | S. cerevisiae deletion strains, locus YNR052C, strain pop2, stronger effect = lower value 0.967 | S. cerevisiae deletion strains, locus YOL006C, strain TOP1, stronger effect = lower value 1.04 | S. cerevisiae deletion strains, locus YOL012C, strain htz1 0.915 | S. cerevisiae deletion strains, locus YOL147C, strain pex11, stronger effect = lower value 0.992 | S. cerevisiae deletion strains, locus YOR001W, strain rrp6, stronger effect = lower value 0.994 | S. cerevisiae deletion strains, locus YOR061W, strain CKA2, stronger effect = lower value 0.996 | S. cerevisiae deletion strains, locus YOR069W, strain VPS5, stronger effect = lower value 0.991 | S. cerevisiae deletion strains, locus YOR070C, strain gyp1, stronger effect = lower value 0.981 | S. cerevisiae deletion strains, locus YOR080W, strain dia2, stronger effect = lower value 0.983 | S. cerevisiae deletion strains, locus YOR083W, strain WHI5 (second series), stronger effect = lower value 1.02 and 0.995 | S. cerevisiae deletion strains, locus YOR083W, strain WHI5, stronger effect = lower value 1.01 | S. cerevisiae deletion strains, locus YOR106W, strain vam3, stronger effect = lower value 1 | S. cerevisiae deletion strains, locus YOR136W, strain idh2, stronger effect = lower value 0.995 | S. cerevisiae deletion strains, locus YOR144C, strain elg1, stronger effect = lower value 0.992 | S. cerevisiae deletion strains, locus YOR184W, strain ser1, stronger effect = lower value 0.988 | S. cerevisiae deletion strains, locus YOR231W, strain MKK1, stronger effect = lower value 1 | S. cerevisiae deletion strains, locus YOR265W, strain rbl2, stronger effect = lower value 0.982 | S. cerevisiae deletion strains, locus YOR270C, strain vph1, stronger effect = lower value 0.973 | S. cerevisiae deletion strains, locus YOR290C, strain snf2, stronger effect = lower value 0.963 | S. cerevisiae deletion strains, locus YOR316C, strain cot1, stronger effect = lower value 0.98 | S. cerevisiae deletion strains, locus YPL051W, strain arl3, stronger effect = lower value 0.996 | S. cerevisiae deletion strains, locus YPL055C, strain LGE1, stronger effect = lower value 1.01 and 0.998 | S. cerevisiae deletion strains, locus YPL078C, strain atp4, stronger effect = lower value 0.989 | S. cerevisiae deletion strains, locus YPL106C, strain sse1, stronger effect = lower value 0.979 | S. cerevisiae deletion strains, locus YPL240C, strain hsp82, stronger effect = lower value 0.98 | S. cerevisiae deletion strains, locus YPL241C, strain CIN2, stronger effect = lower value 0.991 and 0.996 | S. cerevisiae deletion strains, locus YPL256C, strain CLN2, stronger effect = lower value 0.99 | S. cerevisiae deletion strains, locus YPR119W, strain clb2, stronger effect = lower value 0.981 | S. cerevisiae deletion strains, locus YPR141C, strain kar3, stronger effect = lower value 0.993 | S. cerevisiae deletion strains, locus YPR163C, strain tif3, stronger effect = lower value 0.984 | S. cerevisiae deletion strains, locus YPR167C, strain met16, stronger effect = lower value 0.977 | S. cerevisiae deletion strains, strain wtn01, stronger effect = lower value 0.985 | S. cerevisiae strains, strain wild type, stronger effect = lower value 1
